Where a name gives a salt, the structure may show the parent alone.
System: Danio rerio larvae (5 dpf)
Test: combined optomotor response (time in upper well half, down vs up moving lines, periods 7-14) minus DMSO control (percentage points); higher = stronger optomotor response than DMSO larvae
Conditions: 10 µM; exposure time: 3 h pre-incubation + 3 h imaging

SMILES	combined optomotor response
COc1cc2c(cc1OC)C1CC(=O)C(CC(C)C)CN1CC2 (stereo unspecified) [Tetrabenazine]	-0.321
C=C1C[C@@H]2[C@H](CC[C@]3(C)C(=O)CC[C@@H]23)[C@@]2(C)C=CC(=O)C=C12 [Exemestane]	3.71
O=c1[nH]c2ccccc2n1C1CCN(CCCC(c2ccc(F)cc2)c2ccc(F)cc2)CC1 [Pimozide]	-11
C=CCN1C[C@H](C(=O)N(CCCN(C)C)C(=O)NCC)C[C@@H]2c3cccc4[nH]cc(c34)C[C@H]21 [Cabergoline]	-6.92
CC(C)C[C@H]1C(=O)N2CCC[C@H]2[C@]2(O)O[C@](NC(=O)[C@@H]3C=C4c5cccc6[nH]c(Br)c(c56)C[C@H]4N(C)C3)(C(C)C)C(=O)N12 [Bromocriptine mesylate]	-10.1
CN1C[C@H](C(=O)N[C@]2(C)O[C@@]3(O)[C@@H]4CCCN4C(=O)[C@H](Cc4ccccc4)N3C2=O)C[C@@H]2c3cccc4[nH]cc(c34)C[C@H]21 [Dihydroergotamine mesylate]	13.2
CC[C@@H](C(N)=O)N1CCCC1=O [Levetiracetam]	7.27
Cc1cccc([C@H](C)c2c[nH]cn2)c1C [Dexmedetomidine hydrochloride]	-11.4
CC(O)(CS(=O)(=O)c1ccc(F)cc1)C(=O)Nc1ccc(C#N)c(C(F)(F)F)c1 (stereo unspecified) [Bicalutamide]	0.551
N[C@@H]1C[C@H]1c1ccccc1 [Tranylcypromine hydrochloride]	9.38
CCN(C)C(=O)Oc1cccc([C@H](C)N(C)C)c1 [Rivastigmine tartrate]	4.19

Reference: the supplement of paper PMC9950053
